Screens deposited in PubChem BioAssay by Bradner/Qi Labs at DFCI.
CBX7 AlphaScr: CBX7 inhibition, primary AlphaScreen | AlphaScreen His6-CBX7 / biotin-H3K27me3 peptide binding; hits give low values | normalised signal (fraction of DMSO) (test concentration not listed) | O95931 | 66,000 tested, 1.1% active; in the data active = normalised signal below about 0.5
Target sequence (O95931 whole entry, looked up): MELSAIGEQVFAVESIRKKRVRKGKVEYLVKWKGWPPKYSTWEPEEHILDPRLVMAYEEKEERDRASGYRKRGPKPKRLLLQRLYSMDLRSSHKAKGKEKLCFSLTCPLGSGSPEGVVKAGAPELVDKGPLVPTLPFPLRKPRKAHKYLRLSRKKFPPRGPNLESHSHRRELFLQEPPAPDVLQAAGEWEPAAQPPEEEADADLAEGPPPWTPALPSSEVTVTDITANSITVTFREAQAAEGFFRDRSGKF
* = called active by the depositor. Shown is part of a subset that was picked to be rich in hits.

SMILES	CBX7 AlphaScr
COc1ccccc1OCc1nc2ccccc2n1Cc1ccccc1Cl	0.78
CC(C)c1ccc2oc(-c3ccc(NC(=O)c4ncn[nH]4)cc3)nc2c1	0.026*
CN(C)c1ccc(Nc2nc(-c3ccccc3)cs2)cc1	0.34*
Cc1ccc2cc(CCNC(=O)Cc3ccc(F)cc3)c(=O)[nH]c2c1C	1.1
CC1CCCN(S(=O)(=O)c2ccc(C(=O)Nc3nnc(-c4ccccc4Cl)o3)cc2)C1 (stereo not drawn)	0.01*
CCOC(=O)c1cnc2c(C)cc(Cl)cc2c1Nc1ccc(N2CCOCC2)cc1	0.26*
Nc1nonc1-n1nnc(-c2ccccc2)c1C(=O)c1ccccc1	0.98
C=CCc1cc(C)ccc1OCC(O)CN1CCN(c2ccccc2)CC1 (stereo not drawn)	0.38*
Cc1ccn2c(Nc3ccccc3C)c(-c3cccs3)nc2c1	0.99
COc1ccc(OC)c(NC2c3ccccc3C(=O)N2c2ccc(Cl)cn2)c1 (stereo not drawn)	0.34*
Cc1cccc(N(C)S(=O)(=O)c2ccc3[nH]cc(C(=O)N(C)C4CCCCC4)c(=O)c3c2)c1	1.1
O=C(Nc1nc(-c2nc3ccccc3s2)cs1)c1ccc(S(=O)(=O)N2CCCCCC2)cc1	1.1
NC(=O)C1CCN(CC(=O)Nc2c3c(nc4ccccc24)CCC3)CC1	1.3
O=C(Nc1ccc(F)cc1F)C1CCN(S(=O)(=O)c2ccccc2)CC1	0.89
CCOc1ccc(-c2nc3c(C(=O)OC)c[nH]n3c2NC2CCCCC2)cc1OC	0.7
Oc1cccc(Nc2nnc(-c3ccc(Cl)cc3)c3ccccc23)c1	0.54
Cc1ccc(NC(=O)Nc2ccc(Cl)cc2)nc1	0.64
COc1ccccc1-c1c(C)nn2c(NCc3cccnc3)cc(C)nc12	1.1
CCn1cnc2cc(NCc3cccc(Br)c3)ccc21	0.45*
O=C(Nc1cccc2cccnc12)c1ccccc1O	1
COc1ccc(-c2cn(-c3ccc(F)cc3)c(SCC(=O)Nc3cccc(F)c3)n2)cc1OC	0.39*
O=C(NCc1ccccn1)c1ccc2c(c1)N(Cc1ccccc1)C(=O)c1ccccc1S2(=O)=O	0.79
Cc1ccc(CCNC(=O)c2ccc3c(=O)n4c(nc3c2)CCCCC4)cc1	0.88
Cc1cccc(CCNC(=O)c2ccc3c(c2)N(Cc2cccc(F)c2)C(=O)c2ccccc2S3)c1	1.1
CCc1ccc(CNC(=O)CCCOc2cc(=O)n(C)c3ccccc23)cc1	1
SMILES	CBX7 AlphaScr
CC(=O)N1CCC(N(C(=O)Nc2ccc(C)c(C)c2)C2CCCCCC2)CC1	1.1
O=C(CN1CCCCC1)Nc1c2c(nc3c1CCC3)CCCC2	0.45*
COC(=O)c1ccc2c(c1)N(Cc1c(F)cccc1Cl)C(=O)c1ccccc1S2	0.89
CCCCN1C(=O)c2ccccc2C1C(=O)NC1CCC(C)CC1 (stereo not drawn)	0.99
CCCCN(C)S(=O)(=O)c1ccc(C(=O)Nc2nnc(-c3ccccc3Cl)o2)cc1	0.91
CN(Cc1ccccc1)C(=O)CCCN1C(=O)CSc2ncccc21	1
CCOC(=O)c1ccc(NC(=O)CSc2nnc(-c3cccnc3)o2)cc1	1
COc1ccc(OCCCCCCc2c(C)n[nH]c2C)cc1	0.43*
COc1ccc(C(=O)NCCc2c(C)[nH]c3ccc(OCc4ccccc4)cc23)cc1OC	0.52
Cc1ccc(C(=O)Nc2ccc3c(c2)ncn3-c2ccccc2)cc1	0.99
CCC(C(=O)NC1CCCc2ccccc21)n1ncc2ccccc21 (stereo not drawn)	0.94
COc1ccc(C(=O)c2cn(Cc3ccc(Cl)cc3)c3ccccc3c2=O)cc1	0.62
N#Cc1nc(COc2ccc(Cl)cc2)oc1N1CCCCC1	0.76
C=CCN(CC=C)S(=O)(=O)c1ccc(C(=O)Nc2nnc(C3CC3)o2)cc1	0.004*
O=C(Nc1cccc(-c2nc3ccccc3o2)c1)c1cccc(Oc2ccccc2)c1	1.1
COc1cc2c(cc1OC)C1C(C(=O)Nc3ccc(C)c(F)c3)c3ccccc3C(=O)N1CC2 (stereo not drawn)	0.97
COC(=O)c1c[nH]n2c(=O)c(Cc3ccc(C)cc3)c(C)nc12	1.2
CCCOc1cccc(C(=O)Nc2c(C(=O)c3ccc(Br)cc3)oc3ccccc23)c1	1
COc1ccc(OC)c(NC2c3ccccc3C(=O)N2c2ccccn2)c1 (stereo not drawn)	0.72
CCCN1C(=O)C(O)(CC(=O)c2ccc(C(C)C)cc2)c2cc(Br)ccc21 (stereo not drawn)	0.14*
COc1ccc(-c2noc(CCC(=O)Nc3ccccn3)n2)cc1	1
O=C(CN1C(=O)COc2ccc(Cl)cc21)NCc1ccc(F)cc1	0.42*
c1cnc2c(SCC3CCOCO3)cccc2c1 (stereo not drawn)	1.1
Cc1nnc(Nc2cccc(O)c2)c2ccccc12	1
CCOC(=O)c1cnc2c(C)cccc2c1Nc1ccc(C(=O)O)cc1	0.97
SMILES	CBX7 AlphaScr
Brc1ccc(Nc2ncc(-c3cccs3)s2)cc1	0.63
COc1ccc(CCNc2oc(COc3ccc(C)cc3)nc2C#N)cc1OC	0.48*
O=C1CC(C(=O)NCC2CCCO2)c2ccccc2N1 (stereo not drawn)	1.5
O=C(NCCc1c[nH]c2ccccc12)C(=O)NCc1ccc2c(c1)OCO2	0.88
O=C(NCc1cccc(Br)c1)Nc1cccs1	0.99
Cc1ccc(C)c(-c2csc(Nc3ncccn3)n2)c1	1
COc1ccc(Cl)cc1Nc1nc(-c2ccccn2)cs1	0.96
COc1cccc(NC2c3ccccc3C(=O)N2Cc2ccccc2)c1 (stereo not drawn)	0.91
CCCCNC(=O)CN1C(=O)C(CC)Oc2ccc(C)cc21 (stereo not drawn)	1.2
O=C(CN1C(=O)CSc2ccccc21)NCCCN1CCOCC1	0.98
CCOC(=O)c1cnc2c(C)cc(Cl)cc2c1Nc1ccc2c(c1)OCCO2	0.86
NCC(=O)N1CCN(c2ccc3ccccc3n2)CC1	1
CCOc1ccc(NC(=O)C(=O)NCCc2ccc(OC)c(OC)c2)cc1	1
COc1cc(OC)cc(-c2nnc(NC(=O)c3ccc(S(=O)(=O)N4CC(C)OC(C)C4)cc3)o2)c1 (stereo not drawn)	0.91
CCCCN(CCCNC(=O)c1cc(-c2ccncc2)nc2ccccc12)c1ccccc1	0.77
O=C(NCCN1CCOCC1)C1CCN(c2nnc(-n3cccc3)s2)CC1	1.2
Cc1ccc2nc(N3CCC(C(=O)NC4CCCC4)CC3)[nH]c2c1	1
O=C(CN1C(=O)COc2ccc(S(=O)(=O)N3CCCCCC3)cc21)N1CCOCC1	1.1
